Data as given in PubChem BioAssay.
Values joined by “and” are separate entries in the source; they are usually repeats but may differ in a detail not shown here. Equal values may be shown once. Active and inactive are the calls of the source.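 How the source made its calls, unless noted: active means compounds that lower viability of the colon cancer cells in the luminescence readout, with no numeric limit stated; inactive means the rest.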

Assays:
[1] = Wnt pathway potentiators raising nuclear beta-catenin – imaging, WNT3A-conditioned medium, mouse C2C12, NPC library, primary screen (AID 1117326; in the data active means nuclear beta-catenin stimulation mostly above about 4.2%, no sharp cut-off; inactive means mostly below about 10%); conditions: stronger effect = higher value
[2] = stimulators of insulin release from INS-1E, primary screen, cell-based, 5 mM glucose, NPC library (AID 1117329;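 active means compound raises insulin release from rat beta cells at 5 mM glucose, no numeric limit stated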); conditions: rat INS-1E insulin secretion, at 10 µM, stronger effect = higher value
[3] = growth inhibition of GSK3B-pretreated HCT116 cells – cell-based, CellTiter-Glo, 0.2 to 20 µM (AID 1117336;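 active means compounds lowering colon cancer cell viability after pretreatment blocking the GSK3B kinase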); conditions: HCT116 viability after GSK3B inhibitor, at 20 µM, stronger effect = higher value
[4] = inhibition of endothelial tube formation, primary screen, imaging, VEGF stimulated, CD31 staining, tube area, NPC library (AID 1117340;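 active means compound that reduces growth-factor-driven endothelial tube area in a mixed cell culture, no cutoff stated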); conditions: VEGF-stimulated ADSC/ECFC co-culture, at 10 µM, stronger effect = higher value
[5] = GLP1 release stimulators, primary, NCI-H716, NPC library (AID 1117341;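 active means compound raises GLP1 secretion from the human gut endocrine cells, with no numeric limit stated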); conditions: NCI-H716 cells, at 10 µM, stronger effect = higher value
[6] = HCT116 colon cancer cell growth inhibition, primary screen, CellTiter-Glo luminescence, NPC library (AID 1117342;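 active means compounds that lower survival of HCT116 colon cancer cells in the luminescence readout, no numeric limit stated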); conditions: at 20 µM (top of the series)
[7] = reduced SW480 viability measured with CellTiter-Glo, NPC library, primary (AID 1117343); conditions: CellTiter-Glo luminescence; at 20 µM (top of the series)
[8] = NPC library primary testing for decreased DLD-1 cell viability via CellTiter-Glo (AID 1117346;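 active means compounds that lower survival of DLD-1 colon cancer cells in the luminescence readout, no cutoff given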); conditions: DLD-1 viability, CellTiter-Glo luminescence; at 20 µM (top of the series)
[9] = biological target: 6-phosphogluconate dehydrogenase, decarboxylating (Homo sapiens) (UniProt P52209); test: inhibition of human phosphogluconate dehydrogenase – biochemical, recombinant enzyme, NADPH absorbance, primary screen (AID 1159550;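 active means at least 20% inhibition of 6-phosphogluconate dehydrogenase activity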); conditions: recombinant 6PGD, NADPH absorbance 341 nm; at 10 µM; stronger effect = higher value
[10] = EMT-state selective cytotoxicity in co-culture – imaging, PC-3E GFP, TEM4-18 mCherry, primary screen (AID 1345086;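 active means compounds killing one labelled cell type while sparing the other, by normalised counts and ratio limits, not self-fluorescent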;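 on all read-outs here: cells exposed to compound for 72 h before imaging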;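 on red/green cell ratio (normalised): normalised mesenchymal count divided by normalised epithelial count so high means epithelial killing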); conditions: PC-3E GFP / TEM4-18 mCherry co-culture, imaging cell counts, at 1 µM; for red/green cell ratio (normalised): actives lie on both sides, counts scaled to control wells, 1 = unselective
[11] = MELAS cybrid and Rieske KO viability enhancers – cell-based, MELAS cybrids, Rieske KO mouse fibroblasts, CellTiter-Glo, primary screen (AID 1508586;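 active means mean z-score across replicates of 1.96 or higher in either the MELAS or the Rieske mutant cell line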;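 further: z relative to plate mean and SD of compound and empty wells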); conditions: low glucose
[12] = biological target: NAD(+) hydrolase SARM1 (Homo sapiens) (UniProt Q6SZW1); test: blocking NAD cleavage by SARM1 SAM-TIR – cell lysate, NAD-Glo luminescence (AID 1508614;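 active means compound whose remaining NAD level is above about 45 nM, limit read from the data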); conditions: SAM-TIR HEK293T lysate NADase, at 1 µM, stronger effect = higher value
[13] = biological target: Mitogen-activated protein kinase 7 (Homo sapiens) (UniProt Q13164); test: Gal4-ERK5 driven luciferase induction – cell-based, HTS, primary screen (AID 1508626;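 active means luciferase signal above three times the same-plate solvent-only control wells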;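 further: luciferase driven by Gal4-ERK5 fusion binding five Gal4 sites before minimal TATA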); conditions: HeLa Gal4-ERK5 transactivation, 18 h, at 5 µM, stronger effect = higher value
[14] = growth inhibition, single agents and combos, ICB984, cell-based, cisplatin or BGB combos, synergistic combos for chromothripsis tumors (AID 1671451; call rule not given here;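 further: cells exposed for 96 hours before readout; 0% = vehicle DMSO and 100% = killing by high DMSO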); conditions: ICB984 medulloblastoma cells, drug combinations, stronger effect = higher value
[15] = modulation of C. elegans fzo-1 (AID 1259413; call rule not given here;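 further: fzo-1 mutant C. elegans worms in liquid wells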); conditions: C. elegans fzo-1 modulator screen, mean read-out; stronger effect = higher value
F380Y = test: BK channel mutant inhibitors and activators – cell-based, U2OS BacMam, thallium flux, beta subunits, selectivity assay, profiling panel (AID 1259406;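 active means thallium flux through the channel raised or lowered by more than 3 SD from vehicle-only wells, actives on both sides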;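 further: initial slope of Thallos dye fluorescence rise after thallium is added; log ratio against the mean of 0.3% DMSO vehicle wells on the same plate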); conditions: U2OS BacMam BK variants, at 30 µM
F380Y/beta1 = test: as above; conditions: U2OS BacMam BK variants, at 30 µM
F380Y/beta2Delta = test: as above; conditions: U2OS BacMam BK variants, at 30 µM
[16] = viability loss with induced miR-34 in A549 – imaging, A549 dox-inducible miR-34, nuclei and caspase counts, primary screen (AID 1347080;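 active means compounds whose cell count with miR-34 switched on is under 0.7 times the count with it off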); conditions: A549 miR-34 inducible, Hoechst nuclei count, 48 h
[17] = measured here: epithelial PC-3E GFP cell survival
[18] = measured here: mesenchymal TEM4-18 mCherry cell survival
[19] = MELAS cybrid survival, CellTiter-Glo 48 h, stronger effect = higher value
[20] = Rieske KO mouse fibroblast survival, CellTiter-Glo 72 h

Sequence of NAD(+) hydrolase SARM1 (Homo sapiens) (Q6SZW1 whole entry, looked up, the tested form may be a part): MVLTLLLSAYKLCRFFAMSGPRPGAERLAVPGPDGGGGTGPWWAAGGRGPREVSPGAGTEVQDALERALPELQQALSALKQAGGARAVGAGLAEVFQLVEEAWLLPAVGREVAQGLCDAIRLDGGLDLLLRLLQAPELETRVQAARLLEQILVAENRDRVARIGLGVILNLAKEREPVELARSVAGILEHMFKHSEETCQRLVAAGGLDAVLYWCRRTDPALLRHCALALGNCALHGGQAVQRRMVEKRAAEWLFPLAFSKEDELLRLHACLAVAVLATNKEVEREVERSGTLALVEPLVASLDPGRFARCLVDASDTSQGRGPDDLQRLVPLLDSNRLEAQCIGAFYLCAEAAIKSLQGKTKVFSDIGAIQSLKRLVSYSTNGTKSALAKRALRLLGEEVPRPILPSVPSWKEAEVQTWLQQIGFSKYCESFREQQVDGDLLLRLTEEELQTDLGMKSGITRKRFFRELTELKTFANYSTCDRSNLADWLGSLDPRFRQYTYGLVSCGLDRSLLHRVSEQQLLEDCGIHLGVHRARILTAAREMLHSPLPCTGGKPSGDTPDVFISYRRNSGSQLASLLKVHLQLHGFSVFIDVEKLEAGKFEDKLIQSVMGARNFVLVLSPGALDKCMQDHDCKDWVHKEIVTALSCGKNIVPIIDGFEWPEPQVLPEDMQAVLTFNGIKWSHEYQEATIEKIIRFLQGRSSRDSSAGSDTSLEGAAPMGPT
Sequence of Mitogen-activated protein kinase 7 (Homo sapiens) (Q13164 whole entry, looked up, the tested form may be a part): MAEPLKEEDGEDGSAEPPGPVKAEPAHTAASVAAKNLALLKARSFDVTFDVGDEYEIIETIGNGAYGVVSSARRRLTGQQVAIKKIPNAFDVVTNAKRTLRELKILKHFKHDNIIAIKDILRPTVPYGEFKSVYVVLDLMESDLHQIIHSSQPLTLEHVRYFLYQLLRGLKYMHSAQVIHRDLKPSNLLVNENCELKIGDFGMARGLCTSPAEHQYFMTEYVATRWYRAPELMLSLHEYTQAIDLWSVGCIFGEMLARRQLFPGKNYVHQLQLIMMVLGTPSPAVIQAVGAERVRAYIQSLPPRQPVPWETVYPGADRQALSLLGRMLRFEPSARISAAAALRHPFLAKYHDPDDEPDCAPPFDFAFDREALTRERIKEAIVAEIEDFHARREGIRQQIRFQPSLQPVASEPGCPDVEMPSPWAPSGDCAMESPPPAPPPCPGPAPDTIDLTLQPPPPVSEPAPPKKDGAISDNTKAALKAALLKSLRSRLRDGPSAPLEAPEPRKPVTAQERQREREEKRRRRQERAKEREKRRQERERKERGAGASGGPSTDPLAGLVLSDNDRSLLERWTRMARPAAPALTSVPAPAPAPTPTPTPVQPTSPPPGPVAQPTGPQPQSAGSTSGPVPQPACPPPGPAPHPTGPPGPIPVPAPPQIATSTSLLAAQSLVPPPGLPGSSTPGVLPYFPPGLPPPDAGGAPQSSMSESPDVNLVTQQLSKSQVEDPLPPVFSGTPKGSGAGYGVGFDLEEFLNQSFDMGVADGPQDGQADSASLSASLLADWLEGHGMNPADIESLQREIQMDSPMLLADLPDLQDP
Sequence of 6-phosphogluconate dehydrogenase, decarboxylating (Homo sapiens) (P52209 whole entry, looked up): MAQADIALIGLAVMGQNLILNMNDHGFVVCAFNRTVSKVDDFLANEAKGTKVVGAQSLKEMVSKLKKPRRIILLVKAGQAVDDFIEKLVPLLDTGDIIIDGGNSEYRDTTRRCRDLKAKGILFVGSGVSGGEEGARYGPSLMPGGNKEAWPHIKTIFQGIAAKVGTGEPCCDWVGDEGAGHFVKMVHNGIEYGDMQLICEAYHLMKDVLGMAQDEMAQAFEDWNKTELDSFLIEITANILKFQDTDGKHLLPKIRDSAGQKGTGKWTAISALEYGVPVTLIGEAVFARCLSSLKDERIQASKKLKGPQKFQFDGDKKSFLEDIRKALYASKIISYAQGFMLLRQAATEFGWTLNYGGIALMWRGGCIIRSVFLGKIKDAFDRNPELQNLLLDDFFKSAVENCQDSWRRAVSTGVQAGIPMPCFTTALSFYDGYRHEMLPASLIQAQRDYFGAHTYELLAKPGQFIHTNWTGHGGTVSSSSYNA

Oc1ccc(C(O)CNCCCCCCNCC(O)c2ccc(O)c(O)c2)cc1O (configuration not stated)
nuclear beta-catenin stimulation ([1]; at 10 µM): -0.7% (inactive) | nuclear beta-catenin stimulation ([1]; stimulation, at 2 µM): -2.3% | insulin secretion stimulation [2]: 1.65% (inactive) | viability decrease [3]: 76.1% (active) | tube area decrease [4]: -0.1% (inactive) | GLP1 secretion stimulation [5]: 4.5% (inactive) | inhibition of viability [6]: 43% (inactive) | viability decrease (inhibition) [7]: 42.9% (inactive) | viability decrease (inhibition) [8]: 40.4% (inactive)

C/C(=N\O)c1ccc(OCC(=O)N2CCCCC2)cc1
nuclear beta-catenin stimulation ([1]; at 10 µM): 0.1% (inactive) | nuclear beta-catenin stimulation ([1]; stimulation, at 2 µM): -1.1% | insulin secretion stimulation [2]: 3.05% (inactive) | viability decrease [3]: 17.3% (inactive) | tube area decrease [4]: -6.2% (inactive) | GLP1 secretion stimulation [5]: 0.1% (inactive) | inhibition of viability [6]: 13.8% (inactive) | viability decrease (inhibition) [7]: -2.5% (inactive) | viability decrease (inhibition) [8]: -0.4% (inactive)

CCN(CC)CCCC(C)Nc1c2ccc(Cl)cc2nc2ccc(OC)cc12 (configuration not stated)
nuclear beta-catenin stimulation ([1]; at 10 µM): 3.9% (inactive) | nuclear beta-catenin stimulation ([1]; stimulation, at 2 µM): 1.8% | insulin secretion stimulation [2]: 84.6% (active) | viability decrease [3]: 103% (active) | tube area decrease [4]: 97.1% (active) | GLP1 secretion stimulation [5]: 7.1% (inactive) | inhibition of viability [6]: 102% (active) | viability decrease (inhibition) [7]: 122% (active) | viability decrease (inhibition) [8]: 97.7% (active) | inhibition [9]: 1.31% (inactive) | red/green cell ratio (normalised) [10]: 1.37 (inactive) | normalised cell number [10, 17]: 0.76 | normalised cell number [10, 18]: 1.04 | z-score [11, 19]: 0.298 and 1.99 (active) and 1.02 | z-score [11, 20]: 6.25 and 5.35 and 3.32 | remaining NAD [12]: 10 nM (inactive) | luciferase signal [13]: 1610 AU (active) | inhibition ([14]; BGB IC20 combo, at 0.005 µM): -4.02% | inhibition ([14]; BGB IC40 combo, at 0.005 µM): 16.5% | inhibition ([14]; BGB IC40 combo, at 0.05 µM): 90.3% | inhibition ([14]; at 0.5 µM): -2.08% (inactive) | inhibition ([14]; cisplatin combo, at 0.05 µM): 90% | inhibition ([14]; cisplatin combo, at 0.5 µM): -4.11% | inhibition ([14]; cisplatin combo, at 5 µM): -21.6% | inhibition ([14]; measured here: 5 uM single agent, at 5 µM): 1.6%

CCN(CC)CCCC(C)Nc1ccnc2cc(Cl)ccc12 (configuration not stated)
nuclear beta-catenin stimulation ([1]; at 10 µM): 1.4% (inactive) | nuclear beta-catenin stimulation ([1]; stimulation, at 2 µM): -0.7% | insulin secretion stimulation [2]: 11.2% (inactive) | viability decrease [3]: -10.8% (inactive) | tube area decrease [4]: 23% (inactive) | GLP1 secretion stimulation [5]: 6.3% (inactive) | inhibition of viability [6]: 19.9% (inactive) | viability decrease (inhibition) [7]: 31.4% (inactive) | viability decrease (inhibition) [8]: 5.6% (inactive) | inhibition [9]: 7.49% (inactive) | red/green cell ratio (normalised) [10]: 1.21 (inactive) | normalised cell number [10, 17]: 0.99 | normalised cell number [10, 18]: 1.2 | z-score [11, 19]: 0.423 (inactive) and -0.395 (inactive) | z-score [11, 20]: 0.725 and -1.28 | remaining NAD [12]: 10 nM (inactive) | luciferase signal [13]: 40 AU (inactive)

CN(C)CCCN1c2ccccc2CCc2ccc(Cl)cc21
nuclear beta-catenin stimulation ([1]; at 10 µM): 2.9% (inactive) | nuclear beta-catenin stimulation ([1]; stimulation, at 2 µM): 2.5% | insulin secretion stimulation [2]: 5.4% (inactive) | viability decrease [3]: -53% (inactive) | tube area decrease [4]: 23.1% (inactive) | GLP1 secretion stimulation [5]: 13.3% (inactive) | inhibition of viability [6]: 67.4% (active) | viability decrease (inhibition) [7]: 61.1% (active) | viability decrease (inhibition) [8]: 61.8% (active) | inhibition [9]: 13.8% (inactive) | mean signal [15]: 222 (inactive) | red/green cell ratio (normalised) [10]: 1.09 (inactive) | normalised cell number [10, 17]: 0.96 | normalised cell number [10, 18]: 1.05 | z-score [11, 19]: -0.661 (inactive) and 0.117 (inactive) | z-score [11, 20]: -0.587 and 0.253 | remaining NAD [12]: 10 nM (inactive) | luciferase signal [13]: 32 AU (inactive) | log fold change Tl+ flux (F380Y): -0.0375 (inactive) | log fold change Tl+ flux (F380Y/beta1): -0.109 (inactive) | log fold change Tl+ flux (F380Y/beta2Delta): -0.0656 (inactive)

CCC1(c2ccccc2)C(=O)NCNC1=O
nuclear beta-catenin stimulation ([1]; at 10 µM): 0.6% (inactive) | nuclear beta-catenin stimulation ([1]; stimulation, at 2 µM): 1.4% | insulin secretion stimulation [2]: -2.2% (inactive) | viability decrease [3]: -8.45% (inactive) | tube area decrease [4]: 12.9% (inactive) | GLP1 secretion stimulation [5]: -2% (inactive) | inhibition of viability [6]: 1% (inactive) | viability decrease (inhibition) [7]: -8.1% (inactive) | viability decrease (inhibition) [8]: -8.9% (inactive) | inhibition [9]: 14.9% (inactive) | mean signal [15]: 235 (inactive) | red/green cell ratio (normalised) [10]: 1.02 (inactive) | normalised cell number [10, 17]: 1.02 | normalised cell number [10, 18]: 1.05 | z-score [11, 19]: -0.279 (inactive) and 0.626 (inactive) | z-score [11, 20]: 0.595 and -0.386 | remaining NAD [12]: 10 nM (inactive) | luciferase signal [13]: 60 AU (inactive) | log fold change Tl+ flux (F380Y): -0.0227 (inactive) | log fold change Tl+ flux (F380Y/beta1): 0.00204 (inactive) | log fold change Tl+ flux (F380Y/beta2Delta): -0.0144 (inactive)

O=c1[nH]c2ccccc2c(=O)n1CCCl
nuclear beta-catenin stimulation ([1]; at 10 µM): 3.3% (inactive) | nuclear beta-catenin stimulation ([1]; stimulation, at 2 µM): 1.4% | insulin secretion stimulation [2]: 1.3% (inactive) | viability decrease [3]: 41.6% (inactive) | tube area decrease [4]: -18.9% (inactive) | GLP1 secretion stimulation [5]: 2.8% (inactive) | inhibition of viability [6]: 30.4% (inactive) | viability decrease (inhibition) [7]: 50.6% (active) | viability decrease (inhibition) [8]: 20.2% (inactive)

CC1=C(CC(=O)O)c2cc(F)ccc2/C1=C\c1ccc(S(C)=O)cc1 (configuration not stated)
nuclear beta-catenin stimulation ([1]; at 10 µM): -1.5% (inactive) | nuclear beta-catenin stimulation ([1]; stimulation, at 2 µM): 0.2% | insulin secretion stimulation [2]: 0.2% (inactive) | viability decrease [3]: -51.5% (inactive) | tube area decrease [4]: 15.7% (inactive) | GLP1 secretion stimulation [5]: -1.1% (inactive) | inhibition of viability [6]: -9.1% (inactive) | viability decrease (inhibition) [7]: 15% (inactive) | viability decrease (inhibition) [8]: -23.3% (inactive) | inhibition [9]: 2.79% (inactive) | mean signal [15]: 230 (inactive) | red/green cell ratio (normalised) [10]: 1.2 (inactive) | normalised cell number [10, 17]: 0.35 | normalised cell number [10, 18]: 0.43 | z-score [11, 19]: -0.637 (inactive) | z-score [11, 20]: 0.215 | remaining NAD [12]: 10 nM (inactive) | luciferase signal [13]: 56 AU (inactive) | log fold change Tl+ flux (F380Y): 0.0356 (inactive) | log fold change Tl+ flux (F380Y/beta1): 0.0787 (inactive) | log fold change Tl+ flux (F380Y/beta2Delta): 0.0561 (inactive)

c1ccc(-n2cnnn2)cc1
nuclear beta-catenin stimulation ([1]; at 10 µM): 0.3% (inactive) | nuclear beta-catenin stimulation ([1]; stimulation, at 2 µM): 0.9% | insulin secretion stimulation [2]: 1.9% (inactive) | viability decrease [3]: -7.2% (inactive) | tube area decrease [4]: 23.2% (inactive) | GLP1 secretion stimulation [5]: -5% (inactive) | inhibition of viability [6]: 1.7% (inactive) | viability decrease (inhibition) [7]: 10.4% (inactive) | viability decrease (inhibition) [8]: 1.4% (inactive)

CC[C@H]1CN2CCc3cc(OC)c(OC)cc3[C@@H]2C[C@@H]1C[C@H]1NCCc2cc(OC)c(OC)cc21
nuclear beta-catenin stimulation ([1]; at 10 µM): 12.4% (inactive) | nuclear beta-catenin stimulation ([1]; stimulation, at 2 µM): 9.1% | insulin secretion stimulation [2]: 13.4% (inactive) | viability decrease [3]: 82.1% (active) | tube area decrease [4]: 110% (active) | GLP1 secretion stimulation [5]: 2.4% (inactive) | inhibition of viability [6]: 84.8% (active) | viability decrease (inhibition) [7]: 115% (active) | viability decrease (inhibition) [8]: 97% (active) | inhibition [9]: 6.15% (inactive) | fold change ([16]; stronger effect = lower value, cell number ratio, induced over uninduced): 1.04 (inactive) and 0.853 (inactive) | fold change ([16]; measured here: relative caspase fold change +Dox/-Dox): 1.32 and 1.38 | cell count ([16]; measured here: total cells with miR-34 induction, stronger effect = lower value): 1340 and 1650 | cell count ([16]; measured here: total cells without miR-34 induction): 1300 and 1930 | remaining NAD [12]: 10 nM (inactive) | luciferase signal [13]: 24 AU (inactive)
